# Assay results as given in PubChem BioAssay (NCI).
# The panel holds about 83,000 compounds, 20% with a hit somewhere; the sample as a whole holds those more often.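 Assay: single dose, 48 h. Readout: percent growth (0 = no net growth; negative = cell death). Active: <10.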 Active and inactive are the calls of the source.
# Test system: HL-60(TB) leukemia
# Assay: NCI-60 one-dose screen, 48 h (100 = growth as untreated, 0 = no growth, -100 = all killed)
# Details: 10 µM unless noted
row,Structure (SMILES),growth
1,CCOC(=O)C(CCN(C)C)c1ccccc1 (stereo not given),88.8% (inactive)
2,O=C(c1ccc(Nc2nccc(NCCCNc3ccnc4cc(Cl)ccc34)n2)cc1)N1CCCCC1,22.4% (inactive)
3,CN(CCC(=O)c1ccccc1)CCC(=O)c1ccccc1,75.4% (inactive)
4,Cn1cc(-c2ccc(-c3cn(C)c4ccc(Cl)cc34)[nH]2)c2cc(Cl)ccc21,-37.8% (active)
5,Cc1ccc(C)c2c1sc1nc(N3CCOCC3)c(C#N)c(=O)n12,93.4% (inactive)
